From PubChem BioAssay (NCATS)
Inconclusive results are not listed. The source made the active and inactive calls. Unless noted, calls come from the whole dose curve; as a rule, active = well fitted curve in the direction sought with a large enough effect; inconclusive = small, poorly fitted or top-dose-only effect, or another doubt; inactive = no such curve, though single readings can be large; an effect the other way counts as inactive or inconclusive.

Experiments:
[1] = qHTS for differential inhibitors of proliferation of Plasmodium falciparum line HB3 (AID 1886);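 note: parasites grown with compound for 72 h before SYBR Green readout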
[2] = molecular target: Ferritin light chain (Equus caballus) (UniProt P02791); assay: qHTS Validation Assay for Identification of Novel General Anesthetics (AID 2323)
In short: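 Fluorescence at 535 nm (excitation 380 nm) reported loss of 1-AMA binding to horse-spleen apoferritin (10 uM) in PBS with 50% saturated 1-aminoanthracene, after 10 min room-temperature incubation with compound; values from Hill fits of normalized response.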

[3] = molecular target: ATP-dependent DNA helicase Q1 (Homo sapiens) (UniProt P46063); assay: qHTS Validation Assay for Inhibitors of RecQ-Like Dna Helicase 1 (RECQ1) (AID 2353)
In short: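 50 nM RECQ1T1 preincubated 15 min with compound in Tris pH 8.0 buffer with MgCl2, DTT, Tween-20 and 2.5 ug/ml poly(dI-dC); started with 200 nM TAMRA/BHQ-2 forked duplex and 2 mM ATP. Unwinding read as fluorescence (525/598 nm), two reads 2 h apart.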

[4] = Validation screen for small molecules that induce DNA re-replication in MCF 10A normal breast cells (AID 463097); note: nearly all actives have a fitted effect of over 60% in size
In short: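 Image-based qHTS: normal breast cells are incubated with compound for 48 hr, stained with Hoechst, and scanned for total nuclear fluorescence. Compounds raising the fraction of nuclei with elevated DNA content count as re-replication inducers.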

[5] = Quantitative high throughput screen for delayed death inhibitors of the malarial parasite plastid, 96 hour incubation (AID 488745);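 note: luciferase-expressing P. falciparum in erythrocytes at 2% hematocrit and 0.1% parasitemia; nearly all actives have a fitted effect of over 70% in size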
In short: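 Growth of reporter-bearing P. falciparum in red cells is measured after 96 h with compound, covering two erythrocytic cycles. Luminescence from the integrated luciferase serves as the growth signal.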

[6] = Quantitative high throughput screen for delayed death inhibitors of the malarial parasite plastid, 48 hour incubation (AID 488752); note: nearly all actives have a fitted effect of over 65% in size
In short: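 One parasite generation (48 h, 37 C, 5% CO2) of luciferase-reporter P. falciparum in erythrocytes is run with test compound; decreased luminescence indicates inhibited growth.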

[7] = molecular target: M-phase phosphoprotein 8 (Homo sapiens) (UniProt Q99549); assay: qHTS Validation Assay for Inhibitors for MPP8 Chromodomain Interactions with Methylated Histone Tails (AID 488949);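 note: 50 nM MPP8 with 50 nM peptide preformed then compounds added for 30 min; AlphaScreen signal from MPP8 chromodomain bound to biotinylated H3K9me3 peptide; top concentration of the series differs between compounds; nearly all actives have a fitted effect of over 55% in size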
In short: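 50 nM MPP8 + 50 nM b-H3K9me3 peptide, PBS pH 7.4/0.01% Tween-20, 30 min RT; + cpd 30 min RT; + AlphaScreen donor/Ni-chelate acceptor beads 10 ug/mL final, 30 min dark; luminescence read.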

[8] = Cytometric Cell-Based qHTS for Inhibitors of the mTORC1 Signaling Pathway in MEF (Tsc2-/-, p53-/-) Cells (AID 2660);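 note: Tsc2 and p53 null MEFs carrying empty vector with compound for 24 h; percent of cells above a phospho-rpS6 to PI ratio cutoff in each well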
In short: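 Percent of cells positive for normalized phospho-S6 staining is reported, with the cutoff set from rapamycin (7.5 nM) versus DMSO wells. Tsc2-/-, p53-/- MEFs received compound for 24 hrs.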

[9] = High Content Imaging Cell-Based qHTS for Inhibitors of the mTORC1 Signaling Pathway in MEF (Tsc2-/-, p53-/-) Cells (AID 2666); conditions: at 38.3 µM (top of the series);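 note: percent of cells scored positive for phospho-rpS6 Ser235/236 immunostaining by imaging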
In short: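 Cells were plated, dosed with compound after 24 hrs, and incubated another 24 hrs at 37 degree Celsius. Fixed cells were immunostained for phospho-rpS6 Ser235/236 and counterstained, and the normalized signal was scored as % active cells against rapamycin and DMSO controls.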

[10] = High Content Imaging Cell-Based qHTS for Inhibitors of the mTORC1 Signaling Pathway in MEF Cells (AID 2667);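 note: Tsc2-/- p53-/- MEFs stably re-expressing wild-type Tsc2 exposed 24 h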
In short: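 Immunofluorescence for rpS6 phosphorylation in MEFs of Tsc2-/-, p53-/- background rescued with WT Tsc2. Compound exposure lasted 24 hrs. Inhibition was scored against rapamycin-treated control wells.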

[11] = Cytometry Cell-Based qHTS for Inhibitors of the mTORC1 Signaling Pathway in MEF cells (AID 2668);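 note: Tsc2-/- p53-/- mouse embryonic fibroblasts stably re-expressing wild-type Tsc2; percent cells positive for phospho-rpS6 Ser235/236 relative to propidium iodide stain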
In short: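 Tsc2-/-, p53-/- MEFs re-expressing WT Tsc2; cpd 24 hrs, 37 degree Celsius; PFA fix, Alexa-488 p-rpS6 (Ser235/236) Ab 2 hrs RT, PI counterstain; Acumen 488nm scan; p-S6/PI ratio → % positive cells; PI count = viability.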

[12] = molecular target: Ubiquitin carboxyl-terminal hydrolase 2 (Homo sapiens) (UniProt O75604); assay: qHTS Validation Assay for Inhibitors of Ubiquitin-specific Protease USP2a Using CHOP2 as the Reporter (AID 463106)
In short: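 10nM USP2 core + cpd, 30min RT; add 25nM Ub-CHOP2/25nM substrate; 60min RT; FI 485/531nm. Buffer Tris pH 8.0, CaCl2, BME, CHAPS. Norm. to NEM = 100% inhibition; time-zero read flags fluorescent artifacts.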

[13] = molecular target: DNA polymerase III PolC-type (Bacillus subtilis (strain 168)) (UniProt P13267); assay: qHTS Validation Assay for the Inhibitors of DNA Replication in Gram-Positive Bacteria (AID 485295);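 note: reconstituted holoenzyme with PolC plus beta clamp SSB and primase; PicoGreen fluorescence of double-stranded DNA made on primed circular M13 template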
In short: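 First, compound is mixed with the reconstituted replication complex and held at room temperature. Next, circular single-stranded M13Gori with nucleotides starts synthesis. Finally, PicoGreen in EDTA halts the reaction and stains double-stranded product for fluorescence reading.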

[14] = molecular target: Tumor susceptibility gene 101 protein (Homo sapiens) (UniProt Q99816); assay: qHTS Validation Assay for Iinhibitors of HIV-1 Budding by Blocking the Interaction of PTAP/TSG101 (AID 485342; calls by dose curve)
In short: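 Binding of a FITC-tagged PTAP-motif peptide (50 nM) to the Tsg101 binding domain (10 uM) is monitored by fluorescence polarization. Compounds are pin-delivered before peptide addition, and incubation runs 20 min at room temperature.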

[15] = qHTS Validation Assay to Find Inhibitors of Chronic Active B-Cell Receptor Signaling (AID 485345; active = well fitted curve in the direction sought with a large enough effect in the main read-out, with a control signal flat, not every such curve was filed as active)
In short: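 Read-out: ratio of filter-corrected green (IkappaBalpha fusion) to red (native) luciferase signal in doxycycline-induced TMD8 cells after 4 h at 37C. Titration spanned 46 uM–3 nM; Data were normalised to basal cells and 10 uM MG-132 wells.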

[16] = molecular target: Beta-2 adrenergic receptor (Homo sapiens) (UniProt P07550); assay: qHTS validation assay of beta-arrestin-biased ligands of beta2-adrenergic receptor (AID 485366)
In short: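 Luminescence from a tTA-responsive luciferase, induced when recombinant beta-arrestin is recruited to recombinant beta2-AR, served as the agonism signal. Cells were exposed to compound for 18 hr at 37 degrees C; titrations spanned up to 46 microM.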

[17] = molecular target: Thioredoxin reductase 1, cytoplasmic (Rattus norvegicus) (UniProt O89049); assay: qHTS Assay for Substrates of Mammalian Selenoprotein Thioredoxin Reductase 1 (TrxR1) (AID 488772);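 note: NADPH fluorescence in the first read after selenite addition and not the 8 min delta; a drop in NADPH fluorescence below the no-compound background marks a TrxR1 substrate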
In short: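 Quantitative HTS in Tris-HCl buffer at pH 7.5 with EDTA and Tween-20, using rat TrxR1, 400 uM NADPH and 400 uM selenite (final). A fall in initial NADPH fluorescence relative to background marked substrate behaviour.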

[18] = molecular target: Thioredoxin reductase 1, cytoplasmic (Rattus norvegicus) (UniProt O89049); assay: qHTS Assay for Inhibitors of Mammalian Selenoprotein Thioredoxin Reductase 1 (TrxR1) (AID 488773);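 note: drop in NADPH fluorescence over an 8 min run after selenite addition; nearly all actives have a fitted effect of over 40% in size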
In short: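 Steps: enzyme (90 nM) plus NADPH (400 uM final), 5 min at ~22 deg C; compound added, 15 min; selenite (400 uM final) added; fluorescence followed for 8 min. Concentration-response curves derived from the normalized delta values.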

[19] = molecular target: Flap endonuclease 1 (Homo sapiens) (UniProt P39748); assay: qHTS Validation Assay for the Inhibitors of Human Flap endonuclease 1 (FEN1) (AID 488816)
In short: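 Readings taken at 0 and 15 min after starting the reaction with 50 nM (final) substrate supplied the signal. Compounds had first sat with 10 nM FEN1 reagent for 15 min at room temperature. Values come from Hill-equation concentration-response fits.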

[20] = molecular target: Chromobox protein homolog 1 (Homo sapiens) (UniProt P83916); assay: qHTS Validation Assay for Inhibitors of HP1-beta Chromodomain Interactions with Methylated Histone Tails (AID 488953);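 note: loss of AlphaScreen luminescence from HP1-beta binding biotinylated H3K9me3 peptide; nearly all actives have a fitted effect of over 50% in size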
In short: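 Measured as loss of AlphaScreen luminescence from streptavidin donor and nickel acceptor beads (10 ug/mL final) bridging HP1-beta and biotin-H3(1-18)K9me3, each 50 nM. Compounds met the preassembled complex for 30 min at RT.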

Measured: outcome

Thioredoxin reductase 1, cytoplasmic (Rattus norvegicus), sequence (O89049 whole entry, looked up): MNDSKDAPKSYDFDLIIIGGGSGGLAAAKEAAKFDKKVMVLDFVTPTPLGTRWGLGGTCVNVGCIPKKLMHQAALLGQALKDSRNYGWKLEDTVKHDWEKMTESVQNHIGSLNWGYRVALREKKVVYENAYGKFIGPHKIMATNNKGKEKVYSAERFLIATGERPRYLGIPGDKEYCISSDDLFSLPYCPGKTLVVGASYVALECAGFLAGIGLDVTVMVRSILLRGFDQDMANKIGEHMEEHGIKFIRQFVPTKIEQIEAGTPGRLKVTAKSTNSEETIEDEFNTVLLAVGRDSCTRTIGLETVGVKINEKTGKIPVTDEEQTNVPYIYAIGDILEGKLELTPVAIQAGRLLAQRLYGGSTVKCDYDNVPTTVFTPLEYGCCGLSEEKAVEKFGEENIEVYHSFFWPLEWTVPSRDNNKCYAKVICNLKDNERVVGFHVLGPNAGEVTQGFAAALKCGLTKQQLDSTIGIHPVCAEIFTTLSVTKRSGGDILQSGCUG
M-phase phosphoprotein 8 (Homo sapiens), sequence (Q99549 whole entry, looked up): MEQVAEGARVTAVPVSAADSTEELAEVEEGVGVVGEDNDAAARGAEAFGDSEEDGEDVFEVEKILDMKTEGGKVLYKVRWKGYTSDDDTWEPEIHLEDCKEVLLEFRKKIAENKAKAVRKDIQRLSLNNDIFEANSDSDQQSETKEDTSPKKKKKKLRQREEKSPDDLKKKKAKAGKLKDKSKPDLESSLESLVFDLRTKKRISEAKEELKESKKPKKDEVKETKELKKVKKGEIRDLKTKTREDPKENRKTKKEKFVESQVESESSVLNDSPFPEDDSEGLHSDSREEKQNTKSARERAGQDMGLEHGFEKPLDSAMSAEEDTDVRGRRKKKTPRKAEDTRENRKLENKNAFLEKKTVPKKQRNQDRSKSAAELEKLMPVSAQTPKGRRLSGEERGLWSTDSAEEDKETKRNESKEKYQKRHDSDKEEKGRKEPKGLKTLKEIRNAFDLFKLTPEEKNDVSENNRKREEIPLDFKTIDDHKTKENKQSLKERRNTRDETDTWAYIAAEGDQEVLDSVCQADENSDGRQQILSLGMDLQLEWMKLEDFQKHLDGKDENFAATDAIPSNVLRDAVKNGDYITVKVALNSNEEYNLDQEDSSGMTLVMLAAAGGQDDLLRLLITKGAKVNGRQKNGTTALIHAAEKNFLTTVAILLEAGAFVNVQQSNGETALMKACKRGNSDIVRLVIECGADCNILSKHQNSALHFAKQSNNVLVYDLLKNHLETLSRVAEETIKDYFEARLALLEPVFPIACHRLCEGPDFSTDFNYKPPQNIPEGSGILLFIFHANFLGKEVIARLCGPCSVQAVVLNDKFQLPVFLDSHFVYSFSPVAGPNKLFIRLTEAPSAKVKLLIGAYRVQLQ
Chromobox protein homolog 1 (Homo sapiens), sequence (P83916 whole entry, looked up): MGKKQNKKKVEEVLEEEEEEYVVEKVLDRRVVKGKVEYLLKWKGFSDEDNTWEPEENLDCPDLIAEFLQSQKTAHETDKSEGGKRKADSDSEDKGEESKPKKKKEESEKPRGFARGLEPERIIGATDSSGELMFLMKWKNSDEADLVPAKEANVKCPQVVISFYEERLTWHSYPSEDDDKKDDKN
Ubiquitin carboxyl-terminal hydrolase 2 (Homo sapiens), sequence (O75604 whole entry, looked up): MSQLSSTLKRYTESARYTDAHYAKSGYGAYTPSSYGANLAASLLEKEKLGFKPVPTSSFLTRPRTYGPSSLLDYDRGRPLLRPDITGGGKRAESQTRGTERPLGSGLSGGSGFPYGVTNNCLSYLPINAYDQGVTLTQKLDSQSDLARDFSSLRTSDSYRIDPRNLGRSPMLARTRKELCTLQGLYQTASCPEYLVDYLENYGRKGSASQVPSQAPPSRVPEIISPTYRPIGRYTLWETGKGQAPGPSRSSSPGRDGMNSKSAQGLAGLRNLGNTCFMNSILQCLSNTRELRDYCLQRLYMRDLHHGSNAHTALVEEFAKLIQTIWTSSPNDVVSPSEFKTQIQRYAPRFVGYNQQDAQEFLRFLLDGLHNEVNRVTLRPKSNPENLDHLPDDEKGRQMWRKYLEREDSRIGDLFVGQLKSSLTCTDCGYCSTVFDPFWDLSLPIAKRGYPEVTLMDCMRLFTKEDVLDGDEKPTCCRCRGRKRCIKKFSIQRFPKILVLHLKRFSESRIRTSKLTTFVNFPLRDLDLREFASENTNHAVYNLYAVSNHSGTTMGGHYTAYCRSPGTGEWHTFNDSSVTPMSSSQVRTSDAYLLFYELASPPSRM
Flap endonuclease 1 (Homo sapiens), sequence (P39748 whole entry, looked up): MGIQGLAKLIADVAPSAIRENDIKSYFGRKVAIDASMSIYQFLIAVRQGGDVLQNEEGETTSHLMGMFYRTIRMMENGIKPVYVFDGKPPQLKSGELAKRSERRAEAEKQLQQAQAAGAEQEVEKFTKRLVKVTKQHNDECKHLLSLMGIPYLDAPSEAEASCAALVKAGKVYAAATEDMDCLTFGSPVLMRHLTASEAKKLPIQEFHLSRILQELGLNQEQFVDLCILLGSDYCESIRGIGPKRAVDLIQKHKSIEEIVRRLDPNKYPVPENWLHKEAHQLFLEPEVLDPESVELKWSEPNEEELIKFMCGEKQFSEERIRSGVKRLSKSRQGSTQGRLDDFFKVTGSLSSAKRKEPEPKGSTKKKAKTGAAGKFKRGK
Beta-2 adrenergic receptor (Homo sapiens), sequence (P07550 whole entry, looked up): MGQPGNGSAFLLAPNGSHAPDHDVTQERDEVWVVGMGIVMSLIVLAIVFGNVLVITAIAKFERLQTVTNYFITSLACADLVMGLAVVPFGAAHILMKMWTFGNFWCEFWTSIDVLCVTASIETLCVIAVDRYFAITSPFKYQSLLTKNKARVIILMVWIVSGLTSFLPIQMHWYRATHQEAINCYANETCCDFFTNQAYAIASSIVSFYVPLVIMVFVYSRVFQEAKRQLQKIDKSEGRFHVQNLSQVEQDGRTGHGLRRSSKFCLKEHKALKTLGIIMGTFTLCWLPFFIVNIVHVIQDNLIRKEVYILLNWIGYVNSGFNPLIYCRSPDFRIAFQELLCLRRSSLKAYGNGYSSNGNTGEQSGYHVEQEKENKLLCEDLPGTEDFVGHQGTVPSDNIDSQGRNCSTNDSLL
Tumor susceptibility gene 101 protein (Homo sapiens), sequence (Q99816 whole entry, looked up, the tested form may be a part): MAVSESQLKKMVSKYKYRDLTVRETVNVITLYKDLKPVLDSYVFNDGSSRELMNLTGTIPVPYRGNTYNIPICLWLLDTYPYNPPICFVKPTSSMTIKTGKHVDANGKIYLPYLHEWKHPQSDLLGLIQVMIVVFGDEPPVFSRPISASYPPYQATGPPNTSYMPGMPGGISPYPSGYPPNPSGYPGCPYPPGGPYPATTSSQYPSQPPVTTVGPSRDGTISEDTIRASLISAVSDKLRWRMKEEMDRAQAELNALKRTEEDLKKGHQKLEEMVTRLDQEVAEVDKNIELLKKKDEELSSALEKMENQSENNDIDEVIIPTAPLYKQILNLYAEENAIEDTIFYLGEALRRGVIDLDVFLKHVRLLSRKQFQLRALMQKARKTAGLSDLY
DNA polymerase III PolC-type (Bacillus subtilis (strain 168)), sequence (P13267 whole entry, looked up): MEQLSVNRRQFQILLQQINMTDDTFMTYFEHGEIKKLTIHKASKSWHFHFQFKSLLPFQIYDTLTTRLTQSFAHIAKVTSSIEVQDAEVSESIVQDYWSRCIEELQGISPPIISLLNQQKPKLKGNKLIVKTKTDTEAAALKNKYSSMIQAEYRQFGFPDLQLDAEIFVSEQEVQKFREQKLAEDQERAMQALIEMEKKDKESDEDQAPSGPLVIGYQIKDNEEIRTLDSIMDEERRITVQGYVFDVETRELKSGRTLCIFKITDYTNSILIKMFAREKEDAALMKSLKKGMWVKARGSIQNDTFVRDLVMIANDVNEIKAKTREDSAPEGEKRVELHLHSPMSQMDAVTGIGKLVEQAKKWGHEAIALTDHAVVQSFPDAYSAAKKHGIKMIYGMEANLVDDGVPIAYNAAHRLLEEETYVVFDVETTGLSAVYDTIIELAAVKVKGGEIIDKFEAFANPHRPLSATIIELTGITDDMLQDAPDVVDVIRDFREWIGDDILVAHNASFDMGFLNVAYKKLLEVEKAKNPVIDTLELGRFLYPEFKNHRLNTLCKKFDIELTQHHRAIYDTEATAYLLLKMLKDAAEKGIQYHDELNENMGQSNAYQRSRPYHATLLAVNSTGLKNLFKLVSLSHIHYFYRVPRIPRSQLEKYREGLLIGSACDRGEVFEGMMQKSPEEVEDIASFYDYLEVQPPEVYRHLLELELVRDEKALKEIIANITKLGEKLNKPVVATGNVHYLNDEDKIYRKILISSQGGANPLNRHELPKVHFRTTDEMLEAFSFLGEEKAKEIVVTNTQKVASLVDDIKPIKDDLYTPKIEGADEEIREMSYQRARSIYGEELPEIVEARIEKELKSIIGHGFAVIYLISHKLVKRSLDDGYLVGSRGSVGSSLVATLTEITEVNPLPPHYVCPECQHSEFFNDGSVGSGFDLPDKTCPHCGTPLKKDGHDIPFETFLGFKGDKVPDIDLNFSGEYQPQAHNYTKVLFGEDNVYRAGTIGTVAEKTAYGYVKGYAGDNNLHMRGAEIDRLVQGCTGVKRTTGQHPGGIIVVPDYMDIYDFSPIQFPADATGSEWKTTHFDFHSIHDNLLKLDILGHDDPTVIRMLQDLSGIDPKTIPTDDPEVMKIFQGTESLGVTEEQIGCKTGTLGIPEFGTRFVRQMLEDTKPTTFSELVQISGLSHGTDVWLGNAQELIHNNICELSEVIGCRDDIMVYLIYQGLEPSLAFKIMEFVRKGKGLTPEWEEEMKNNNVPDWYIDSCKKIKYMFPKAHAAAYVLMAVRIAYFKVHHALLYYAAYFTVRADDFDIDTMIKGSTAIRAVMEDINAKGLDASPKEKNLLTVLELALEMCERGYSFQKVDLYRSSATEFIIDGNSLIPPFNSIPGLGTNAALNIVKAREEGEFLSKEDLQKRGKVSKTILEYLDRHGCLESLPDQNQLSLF
Ferritin light chain (Equus caballus), sequence (P02791 2-175 limits assumed): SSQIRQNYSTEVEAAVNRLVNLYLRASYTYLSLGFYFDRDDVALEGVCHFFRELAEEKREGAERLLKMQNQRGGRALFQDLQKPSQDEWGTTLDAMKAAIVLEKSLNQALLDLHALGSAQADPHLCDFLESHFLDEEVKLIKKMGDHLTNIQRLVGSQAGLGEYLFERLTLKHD

CCNC(=O)[C@H]1O[C@@H](n2cnc3c(N)nc(NCCc4ccc(CCC(=O)O)cc4)nc32)[C@H](O)[C@H]1O
inactive: [1] | [2] | [3] | [4] | [5] | [6] | [7]

C[C@H]1O[C@@H](n2cc(F)c(=O)[nH]c2=O)[C@H](O)[C@H]1O
not listed: [1] | [2] | [3] | [4] | [5] | [6]
inactive: all other assays above

C=CCc1cccc(C=NNC(=O)CN2CCN(Cc3ccccc3)CC2)c1O
not listed: [1] | [2] | [3] | [4] | [5] | [6] | [11]
inactive: all other assays above
